An excerpt weighted towards active compounds, which were near 2.6% of everything screened.
Cardio protect – modulators protecting cardiomyocytes from myocardial damage; H9c2 cardiomyocytes, H2O2 injury protection, ATPLite, 2 h; protection from H2O2 cell death, % at 20 µM; 360,000 tested, 0.63% active;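 active = compounds giving at least 50% protection of heart cells from peroxide-induced death in the single-dose screen, raw or plate-pattern-corrected value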
697 NFkB inh – inhibitors of the PMA/ionomycin-induced NF-kB reporter in 697 B cells; 697 B-cell NF-kB luciferase reporter, 16 h; inhibition, % at 4 µM; 330,000 tested, 0.33% active; AID 435022; in the data active = inhibition above about 35%
NR2F2 inh – NR2F2 (human) inhibition, primary screen; P24468; HEK293T NGFI-A luciferase reporter, luminescence; inhibition, % at 8.6 µM; 370,000 tested, 0.7% active; AID 686940;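 active = inhibition above a per-plate cutoff, mean inhibition of test wells between control levels plus 3 SD, cut at about 38% in these data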;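 note: cells cotransfected with COUP-TFII expression vector driving the NGFI-A reporter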
Target sequence (P24468 whole entry, looked up): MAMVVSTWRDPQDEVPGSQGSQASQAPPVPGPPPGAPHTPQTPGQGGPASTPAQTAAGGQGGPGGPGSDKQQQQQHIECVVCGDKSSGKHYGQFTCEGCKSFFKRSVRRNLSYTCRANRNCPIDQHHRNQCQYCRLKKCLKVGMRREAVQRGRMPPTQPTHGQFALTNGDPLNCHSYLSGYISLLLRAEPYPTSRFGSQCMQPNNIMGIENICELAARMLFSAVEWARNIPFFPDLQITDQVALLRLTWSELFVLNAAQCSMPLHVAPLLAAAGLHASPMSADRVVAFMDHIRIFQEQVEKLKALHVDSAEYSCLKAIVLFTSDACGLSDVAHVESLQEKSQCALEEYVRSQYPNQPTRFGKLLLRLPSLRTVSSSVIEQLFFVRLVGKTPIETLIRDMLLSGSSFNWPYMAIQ
Gli-Sufu block – blocks Gli-Sufu signaling in a luciferase reporter | Sufu-KO-LIGHT fibroblasts, Gli luciferase reporter luminescence | inhibition, % at 5 µM | 340,000 tested, 0.74% active;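 active = inhibition above about 55%, limit read from the data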
Jurkat NFkB inh – lowers PMA/ionomycin-induced NF-kB signal in Jurkat cells; PMA/ionomycin-induced NF-kB luciferase reporter, luminescence; inhibition, % at 4 µM; 330,000 tested, 0.53% active; AID 435003; in the data active = inhibition above about 50%
H9c2 TAG inh – inhibitors of triacylglycerol accumulation; H9c2 cells, Nile Red lipid (TAG) fluorescence; cells loaded with 200 µM oleic acid; inhibition, % at 12.5 µM; 230,000 tested, 0.66% active;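 active = pattern-corrected inhibition of lipid staining of at least 50% with the nuclear-stain viability signal not falling by more than 50%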
Jurkat NFkB conf – lowers PMA/ionomycin-induced NF-kB signal in Jurkat cells. shares compounds with Jurkat NFkB inh. inhibition, % at 4 µM. 2,700 tested, 27% active. Jurkat NF-kB luciferase, 16 h;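 active = inhibition reaching about 45% at 4 µM in either replicate, limit read from the data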
Hits are given with their value.

`CC(C=NN=C1C(=O)Nc2ccccc21)=Cc1ccccc1` gave NR2F2 inh inactive.
Screening COc1cc(SC)ccc1C(=O)NC(C)C returned Cardio protect inactive, 697 NFkB inh inactive, NR2F2 inh inactive, Gli-Sufu block inactive, Jurkat NFkB inh inactive and H9c2 TAG inh inactive.
`Cc1ccc(S(=O)(=O)Nc2ccc3c4c(cccc24)CC3)c(C)c1` gave Cardio protect inactive, 697 NFkB inh inactive, NR2F2 inh inactive, Gli-Sufu block inactive, Jurkat NFkB inh 50, H9c2 TAG inh inactive and Jurkat NFkB conf inactive.
Screening C[C@H]1COc2cc(Br)ccc2S(=O)(=O)N1Cc1cn(Cc2ccc(C(F)(F)F)cc2)nn1 returned NR2F2 inh inactive.
CC(C)Oc1cccc(C(=O)Nc2ccc(Br)cc2F)c1 was read as Cardio protect inactive, 697 NFkB inh inactive, NR2F2 inh inactive, Gli-Sufu block inactive, Jurkat NFkB inh inactive and Jurkat NFkB conf inactive.
Screening O=C(c1ccc(CS(=O)c2ccccc2Cl)o1)N1CCN(c2ccccn2)CC1 (stereo not drawn) returned Cardio protect inactive, 697 NFkB inh inactive, NR2F2 inh inactive, Gli-Sufu block inactive, Jurkat NFkB inh 52 and Jurkat NFkB conf inactive.
Screening O=C(Nc1ccccc1)N1CCC(c2nc(-c3ccc(S(=O)(=O)N4CCOCC4)cc3)no2)CC1 returned Cardio protect inactive, 697 NFkB inh inactive, NR2F2 inh inactive, Gli-Sufu block inactive, Jurkat NFkB inh 52.9 and Jurkat NFkB conf inactive.
Screening c1ccc2c(c1)oc1c(Nc3ccc(CN4CCOCC4)cc3)ncnc12 returned Cardio protect inactive, 697 NFkB inh inactive, NR2F2 inh inactive, Gli-Sufu block inactive, Jurkat NFkB inh inactive, H9c2 TAG inh inactive and Jurkat NFkB conf inactive.
Screening CCCc1nc2c(C)cc(Br)cn2c1Cc1cccc(Cl)c1 returned NR2F2 inh inactive.
Screening CCOC(=O)C1=C(C)NC2=C(C(=O)CC(c3cccs3)C2)C1c1cccs1 (stereo not drawn) returned Cardio protect inactive, 697 NFkB inh inactive, NR2F2 inh inactive, Gli-Sufu block inactive, Jurkat NFkB inh 59.6, H9c2 TAG inh inactive and Jurkat NFkB conf inactive.
Screening O=C(NNC(=O)c1ccccc1O)c1ccc(NS(=O)(=O)c2ccc(F)c(F)c2)cc1 returned Cardio protect inactive, 697 NFkB inh inactive, NR2F2 inh inactive, Gli-Sufu block inactive, Jurkat NFkB inh inactive and H9c2 TAG inh inactive.
CCN1C/C(=C/c2ccc(OC)c(O)c2)C(=O)/C(=C/c2ccc(OC)c(O)c2)C1 was read as Cardio protect inactive, 697 NFkB inh inactive, NR2F2 inh inactive, Gli-Sufu block inactive, Jurkat NFkB inh 89, H9c2 TAG inh inactive and Jurkat NFkB conf 44.
O=C(CSc1nnc(COc2ccccc2)n1-c1ccc(Cl)cc1)Nc1ccc2c(c1)OCCO2 was read as NR2F2 inh inactive.
`Cc1ccc2nc(NC(=O)C3CCN(S(=O)(=O)c4cccnc4)CC3)sc2c1` gave Cardio protect inactive, 697 NFkB inh inactive, NR2F2 inh inactive, Gli-Sufu block inactive, Jurkat NFkB inh inactive and H9c2 TAG inh inactive.
Screening COc1ccccc1NC(=O)CSc1nnc(-c2ccc(C)cc2)o1 returned Cardio protect inactive, 697 NFkB inh inactive, NR2F2 inh inactive, Gli-Sufu block inactive, Jurkat NFkB inh inactive and Jurkat NFkB conf inactive.
C/C(=N\NC(=O)c1ccc(Cl)c(Cl)c1)c1ccccn1 was read as Cardio protect inactive, 697 NFkB inh inactive, NR2F2 inh inactive, Gli-Sufu block inactive, Jurkat NFkB inh 98 and Jurkat NFkB conf 53.
`COc1ccc(/C=C2\CC3(OC(=O)C4CCCC4)CCCN2C3)cc1` (stereo not drawn) gave NR2F2 inh inactive.
COc1ccc2cc3cc(C(=O)N4CCCCC4C)oc3nc2c1 (stereo not drawn) was read as Cardio protect inactive, 697 NFkB inh inactive, NR2F2 inh inactive, Gli-Sufu block inactive, Jurkat NFkB inh inactive and Jurkat NFkB conf inactive.
Screening O=c1[nH]c(=O)n(C2OC(CO)C(O)C(O)C2O)cc1F (stereo not drawn) returned NR2F2 inh inactive.

Screening data deposited in PubChem by several laboratories.
